Assay outcomes as filed in PubChem.
hcDAF-12 act = H. contortus DAF-12 nuclear receptor activators, primary screen, cell-based, luminescence, HEK293, lit1-tk-luc reporter. HEK293 hcDAF-12 lit1-tk-luc reporter; 0% DMSO, 100% Δ7-dafachronic acid. hit rate 1.4% among 370,000. AID 652067, 2013. activation, % at 6.8 µM;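 active means activation above the mean of all tested compounds plus 3 SD, cut at about 5.5% in these data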;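 further: 100% = response to 3 µM Δ7-dafachronic acid high control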
DAX1 inh-1 = DAX1 (NR0B1) inhibitors on StAR promoter, primary screen, cell-based, luminescence, SF-1 (NR5A1), full-length DAX-1; hit rate 1.1% among 370,000; inhibition, % at 6.8 µM; HEK293T StAR-luciferase reporter, SF-1/DAX-1 repression relief; AID 652010, 2013;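 active means inhibition above the mean over all tested compounds plus 3 SD, cut at about 3.6% in these data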;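 further: 0% = DAX-1 cells with DMSO and 100% = cells lacking DAX-1 with DMSO; higher inhibition means more luminescence from relief of DAX-1 repression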
ssDAF12 agonist = S. stercoralis DAF-12 nuclear receptor activators, primary screen, cell-based, luminescence, HEK293, GRIP1 co-expression, lit1-tk-luc | Nuclear hormone receptor DAF-12 (Strongyloides stercoralis) | HEK293 ssDAF-12/GRIP1 lit1-tk-luc reporter; % of 3 µM dafachronic acid response | activation, % at 6.8 µM | hit rate 1% among 370,000;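 active means activation above the mean over all tested compounds plus 3 SD, cut at about 0.9% in these data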;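 further: 0% = DMSO-only wells and 100% = 3 µM delta7-dafachronic acid wells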
DAX1 inh-2 = DAX1 (NR0B1) inhibitors, primary screen, cell-based, HEK293, Gal4-DAX1, luciferase luminescence. inhibition, % at 6.75 µM. hit rate 0.99% among 340,000. AID 504766, 2011. HEK293 Gal4-DAX1 luciferase reporter. Nuclear receptor subfamily 0 group B member 1 (Homo sapiens), P51843;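 active means inhibition above the mean over all tested compounds plus 3 SD, cut at about 4.2% in these data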;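 further: 0% = DAX1-transfected cells with DMSO and 100% = empty-vector control cells with DMSO; inhibition shows as a rise in luminescence from relieved DAX1 repression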
AHR activator = AHR activators, primary screen, cell-based, luminescence, luciferase reporter, human. Aryl hydrocarbon receptor (Homo sapiens), P35869. AHR-responsive luciferase reporter cells. activation, % at 5 µM. hit rate 2.5% among 320,000; in the data active means activation above about 47%;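 further: 0% = vehicle wells and 100% = reference agonist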
Target sequence (P35869 whole entry, looked up): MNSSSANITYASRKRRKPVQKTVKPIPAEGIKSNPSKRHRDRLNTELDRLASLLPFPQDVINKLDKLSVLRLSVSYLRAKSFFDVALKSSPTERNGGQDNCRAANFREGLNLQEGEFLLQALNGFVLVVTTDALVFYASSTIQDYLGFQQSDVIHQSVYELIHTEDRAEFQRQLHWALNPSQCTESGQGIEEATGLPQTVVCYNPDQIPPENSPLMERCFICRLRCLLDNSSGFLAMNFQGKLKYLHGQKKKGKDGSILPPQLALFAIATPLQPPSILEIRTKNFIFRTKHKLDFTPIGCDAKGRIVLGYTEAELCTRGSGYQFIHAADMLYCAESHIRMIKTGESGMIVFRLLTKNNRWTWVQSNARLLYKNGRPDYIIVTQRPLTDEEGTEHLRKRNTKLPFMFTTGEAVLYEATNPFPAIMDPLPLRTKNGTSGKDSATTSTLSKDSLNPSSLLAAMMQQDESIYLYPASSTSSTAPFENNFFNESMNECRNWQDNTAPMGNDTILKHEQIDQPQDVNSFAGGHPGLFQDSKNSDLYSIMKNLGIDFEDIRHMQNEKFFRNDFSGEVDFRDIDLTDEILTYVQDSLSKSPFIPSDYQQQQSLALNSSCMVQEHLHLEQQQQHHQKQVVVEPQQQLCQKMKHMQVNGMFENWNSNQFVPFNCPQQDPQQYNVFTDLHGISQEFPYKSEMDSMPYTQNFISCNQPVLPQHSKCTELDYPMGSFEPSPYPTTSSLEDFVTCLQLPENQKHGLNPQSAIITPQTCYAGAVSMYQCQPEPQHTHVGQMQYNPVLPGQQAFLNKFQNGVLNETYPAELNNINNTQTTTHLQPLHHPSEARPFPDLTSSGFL
hgDAF12 agonist = H. glycines DAF-12 receptor agonists, primary screen, cell-based, luminescence, HEK293, GAL4 fusion, UAS-luciferase; Nuclear hormone receptor DAF-12 (Heterodera glycines), GAL4 fusion; HEK293 GAL4-hgDAF12 UAS-luciferase reporter, agonist luminescence; normalized to butyrate control; activation, % at 6.8 µM; hit rate 1.8% among 370,000;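 active means activation above a cutoff set at the mean of all screened compounds plus 3 SD, cut at about 10% in these data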;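 further: 0% = DMSO wells and 100% = sodium butyrate wells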
* marks the source's active call; other numbers are inactive results; nt = no result given. A selection: hits, their analogues and other compounds. The true share with any hit is near 5.7%.

SMILES	hcDAF-12 act	DAX1 inh-1	ssDAF12 agonist	DAX1 inh-2	AHR activator	hgDAF12 agonist
CC(OC(=O)CC1Sc2ccccc2NC1=O)C(=O)N(C)Cc1ccccc1 (centres undefined)	1.6	1.0	1.0*	1.7	nt	2.6
CCN(CC)c1nc2ccccc2c(N)c1-c1ccccc1	0.5	-0.8	-0.9	-0.6	55.5*	0.3
COc1cc(CNc2ccc(N3CCCC3)cc2)ccc1OCc1ccccc1F	nt	nt	nt	0.4	6.0	nt
CCn1ncc(Cl)c1C(=O)NC(C)c1ccccc1 (centres undefined)	-2.5	-0.5	-1.2	0.0	0.3	0.4
N/C(=N\c1nc2ccccc2o1)NC(=O)c1ccc([N+](=O)[O-])cc1	-0.9	-0.4	-0.8	nt	38.5	-2.0
Cc1ccc(-n2nnc(-c3cccnc3Cl)n2)cc1	4.0	2.1	0.3	0.8	0.2	11.6*
Cc1ccc(NC(=O)c2ccc(OCc3c(C)noc3C)cc2)c(C)c1	-2.8	-2.8	-1.3	-0.6	-3.9	-1.5
Cn1cc(C(=O)N/N=C/C2=C(N3CCOCC3)C(=C/c3ccc([N+](=O)[O-])cc3)/CC2)ccc1=O	0.2	0.4	-1.0	-1.3	-0.2	11.5*
COc1ccc(C(=O)COC(=O)c2cccs2)cc1	1.7	3.7*	0.2	1.7	-0.9	11.3*
O=S1(=O)N[C@@H](Cc2ccccc2)COc2cccc(N3CCN(Cc4ccccc4F)CC3)c21	-0.9	-2.0	-1.3	nt	nt	0.1
CC(=O)Nc1ccc(N2C(C(C)=O)=NN(c3ccc(Cl)cc3)C2c2sccc2C)cc1 (centres undefined)	0.9	-0.6	-0.9	1.3	65.6*	1.5
COc1ccc2c(C)cc3n[nH]c(=S)n3c2c1	-0.4	0.4	-1.6	1.9	28.6	3.1
COC(=O)[C@@H]1Cc2c([nH]c3ccccc23)C(C)(C)N1C(=O)CCl	-3.3	-2.0	-1.5	0.6	nt	-10.2
O=C(Nc1ccc([N+](=O)[O-])cc1Cl)c1cccc([N+](=O)[O-])c1	0.5	-0.2	-1.3	1.2	nt	2.4
CCCCOCCCNC(=O)C[C@@H]1C[C@@]2(C(=O)OCC)CCCC=C2N(Cc2ccc3c(c2)OCO3)C1=O	-0.5	0.9	-1.0	nt	nt	-1.8
C/C(CC(C)C)=N/Nc1ccc([N+](=O)[O-])cc1[N+](=O)[O-]	3.8	1.0	0.3	-0.5	1.9	2.3
O=C(Nc1ccccc1)c1cc(N2CCOCC2)nc2ccccc12	2.6	0.5	0.4	0.3	58.3*	-0.1
COc1ccc(C2C(C(=O)N3CCOCC3)CC(=O)N2c2ccc(OC)cc2)cc1 (centres undefined)	-0.9	-0.5	-1.9	nt	nt	7.9
N#C/C(=C\c1ccccc1O)C(=O)Nc1ccccn1	5.8*	0.2	0.7	1.2	13.4	4.3
CCCCn1c(N)c(N(C)C(=O)CCCn2c(=O)oc3ccccc32)c(=O)[nH]c1=O	-0.3	-0.2	0.3	-0.8	nt	3.5
Clc1ccc2c(NCc3ccccn3)ncnc2c1	1.0	0.6	-0.8	0.9	59.5*	0.0
Cc1cc(C)n2c(SCC#N)nnc2n1	-1.4	-0.8	-0.9	4.6*	-1.1	-2.7
NC(=O)CC(NC(=O)c1ccc(Br)cc1)c1ccc(N2CCCCCC2)c([N+](=O)[O-])c1 (centres undefined)	-3.0	-1.8	-1.8	-2.7	4.6	-7.4
CC1(C)CC(=O)C=C(c2ccc3c(c2)OCO3)C1	-0.4	-0.1	-1.1	0.1	59.4*	2.5
Cc1cc(/C=C(\C#N)C(=O)OCC(=O)Nc2ccc(OC(F)F)cc2)c(C)n1CC(C)C	-0.4	4.0*	-0.7	3.9	-3.6	7.8
SMILES	hcDAF-12 act	DAX1 inh-1	ssDAF12 agonist	DAX1 inh-2	AHR activator	hgDAF12 agonist
CCOc1ccc(NC(=O)C(c2ccccn2)N(C(=O)CCl)c2ccc(OCC)cc2)cc1 (centres undefined)	nt	nt	nt	2.6	21.5	nt
C/C(=N\NC(=O)c1nnn(-c2nonc2N)c1-c1cccs1)c1cccnc1	-1.0	-0.1	-0.9	1.4	63.2*	-0.4
CCCN(CCC)C(=O)C1CCCN(S(=O)(=O)c2ccc3c(c2)oc(=O)n3C)C1 (centres undefined)	3.2	-0.2	-1.1	0.4	-0.8	3.3
CCOc1ccc(S(=O)(=O)N(CC(=O)O)c2ccc(C)cc2)cc1	-0.1	0.1	-1.7	-0.4	0.8	-0.4
Cc1ccccc1C(=O)NC(=S)Nc1ccccc1N1CCCC1	1.2	-0.2	-0.7	-0.2	50.1*	-0.1
O=C(Nc1cccc2nsnc12)c1ccc2c(c1)OCCO2	5.6*	1.9	0.1	0.9	19.7	9.6
O=c1[nH]c2cc3c(cc2cc1CN(CCCO)Cc1nnnn1Cc1ccc(F)cc1)OCO3	0.9	0.3	-1.2	0.9	54.4*	-1.2
CCCc1nn(C)c(C(N)=O)c1[N+](=O)[O-]	5.2	0.9	1.0*	0.9	17.3	1.5
CCN(CC)c1ccc2cc(-c3nc4ccccc4n3C)c(=O)oc2c1	1.9	3.6*	1.0*	1.7	24.2	3.2
COc1ccc2[nH]c(=O)c(CNc3cccc(C)c3)cc2c1	5.7*	0.9	1.2*	1.5	10.8	10.1
O=C(O)COc1ccccc1/C=N/NC(=O)COc1ccc(-c2ccccc2)cc1	0.2	-0.4	-1.2	2.0	68.3*	5.9
CCCC12CN3CCN(CC(C3)/C1=N\NC(=O)Nc1ccccc1)C2	1.4	0.1	-0.6	-0.1	2.0	1.1
O=C(NC1CCCC1)C(c1ccccn1)N(C(=O)c1csnn1)c1ccc(F)cc1 (centres undefined)	-0.6	-0.5	-1.0	1.6	2.1	-2.1
CCOC(=O)c1c(C)n(C)c2ccc(OCC(N)=O)cc12	-0.6	-0.5	-1.5	0.1	69.8*	1.3
CNC(=O)c1cc(Nc2nnc(C)c3ccccc23)ccc1OC	-0.9	0.8	-1.2	1.1	59.3*	-0.2
COc1cc(CN2C[C@@H](CO)O[C@@H](n3cnc4c(NCC(C)C)ncnc43)C2)cc(OC)c1OC	1.0	-1.2	-0.9	nt	nt	3.2
Fc1ccc(-c2nc3c4ccccc4ccn3c2Cc2cccc(Cl)c2)cc1	5.9*	1.9	0.7	nt	nt	4.3
COc1ccccc1NC(=O)Nc1nnc(C(C)C)s1	-2.3	0.9	-0.9	1.4	60.1*	10.2
Cc1nc(-c2ccncc2)nc(NCCNc2ccc(C(F)(F)F)cn2)c1Cl	-0.8	-0.5	-0.4	9.1*	0.9	-0.1
